Pf growth 96h: Primary qHTS for delayed death inhibitors of the malarial parasite plastid, 96 hour incubation. P. falciparum luciferase reporter growth, 96 h. Potency, µM (doses to about 28.7 µM), without a hit: at the highest dose activity change, negative = inhibition, hits mostly inhibitors. 320,000 tested, 6.9% active; further: potency means the concentration at half of the fitted maximal effect; on the % scale 0 is the no-effect control and ±100 the full control effect
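Erythrocytes infected with luciferase-expressing P. falciparum were dispensed at 2% hematocrit and 0.05% parasitemia (final), then incubated with compounds 96 hours at 37 C in 5% CO2. Luminescence after detection reagent addition reported growth.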
SARS PLP yeast: qHTS of Yeast-based Assay for SARS-CoV PLP | S. cerevisiae expressing SARS-CoV PLpro, growth rescue | Potency, µM (doses to about 32.9 µM), without a hit: top-dose activity, positive = growth rescue, most hits filed as activators | 330,000 tested, 0.19% active; calls by dose curve; further: potency means the concentration at half of the fitted maximal effect; 0% is about no effect; nearly all actives have a fitted effect of over 55% in size
Pf growth 48h: Primary qHTS for delayed death inhibitors of the malarial parasite plastid, 48 hour incubation; P. falciparum luciferase growth in erythrocytes, 48 h; Potency, µM (top dose mostly 28.7 µM), without a hit: top-dose activity change, negative = inhibition, hits mostly inhibitors; 310,000 tested, 5.9% active; AID 504832, 2011; further: potency means the concentration at half of the fitted maximal effect; on the % scale 0 is the no-effect control and ±100 the full control effect
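Here the parasites carry a stable luciferase gene and grow inside erythrocytes in Albumax-based RPMI medium with compound for one erythrocytic cycle. Activity is scored as loss of luminescent signal.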
Cycloheximide cs: Cycloheximide Counterscreen for Small Molecule Inhibitors of Shiga Toxin. cell reporter, cycloheximide protein synthesis inhibition counterscreen. AID 2314, 2010. 300,000 tested, 12% active. max response, %; in the data active means max response mostly above about 13%, no sharp cut-off; inactive means mostly below about 14%; further: read at 38.3 µM for the half of the compounds with a filed dose; 0% is about no effect
Shiga toxin inh: A qHTS for Small Molecule Inhibitors of Shiga Toxin; Vero cells, Shiga toxin protein synthesis inhibition reporter; inhibition, % at 38.7 µM; 290,000 tested, 9.2% active; in the data active means inhibition mostly above about 28%, no sharp cut-off; inactive means mostly below about 43%; further: 0% is about no effect
AMA1 RON2 block: qHTS for Inhibitors of AMA1-RON; Towards Development of Antimalarial Drug Lead: Primary Screen | Plasmodium falciparum AMA1 (3D7) - RON2 peptide interaction | AlphaScreen AMA1-biotinylated RON2 peptide binding | Potency, µM (highest dose often 58.2 µM), without a hit: top-dose activity change, negative = inhibition, usual class: inhibitors | 360,000 tested, 0.2% active;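 further: potency means the concentration at half of the fitted maximal effect; 0% = vehicle wells and -100% = peptide control; nearly all actives have a fitted effect of over 45% in size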
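AMA1 (3D7) with his tag at 25 nM final met compounds first, then biotinylated RON2 peptide at 25 nM; detection used donor plus acceptor beads, 10 µg/mL apiece, read by AlphaScreen after 30 min at room temperature.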
The depositor's hits bear a star; [ ] = dose if it differs, or a comment. The list is not random: actives were taken first. Their share in the collection is about 19%. Unless noted, the call rests on the fitted dose curve; in most records, active means well fitted curve in the direction sought with a large enough effect; inconclusive means small, poorly fitted or top-dose-only effect, or another doubt; inactive means no such curve, though single readings can be large; an effect the other way counts as inactive or inconclusive.

`CSc1nc2ccc3nc(NC(=O)c4ccc(Cl)s4)sc3c2s1` gave Pf growth 96h 24%, SARS PLP yeast -6%, Pf growth 48h 20%, Cycloheximide cs -2, Shiga toxin inh 13 and AMA1 RON2 block 0%.
`O=C(O)c1ccc(-c2sc(Nc3ccccc3)n[n+]2-c2ccccc2)cc1` gave Pf growth 96h -23%, SARS PLP yeast 8%, Pf growth 48h 43%, Cycloheximide cs 20*, Shiga toxin inh 26 and AMA1 RON2 block -7%.
Screening C=CCOC(=O)C1=C(C)NC(SCC(=O)Nc2nccs2)=C(C#N)C1c1ccc(Cl)cc1 (stereo not drawn) returned Pf growth 96h 2.1µM*, SARS PLP yeast -4%, Pf growth 48h 2.1µM*, Cycloheximide cs 1, Shiga toxin inh 33 and AMA1 RON2 block 14%.
`CC(=NNC(=O)c1cc(C)nc2ccccc12)c1ccc(N2CCOCC2)cc1` gave SARS PLP yeast 0% and AMA1 RON2 block 1%.
CN(Cc1cn[nH]c1-c1cc2ccccc2o1)CC1CCOCC1 was read as Pf growth 96h inconclusive, SARS PLP yeast -1%, Pf growth 48h 1%, Cycloheximide cs -2, Shiga toxin inh -11 and AMA1 RON2 block -8%.
Screening O=C(CSc1nnc(COc2ccc(Cl)cc2)o1)NC1CCCCC1 returned Pf growth 96h 16%, SARS PLP yeast -5%, Pf growth 48h 6% and AMA1 RON2 block 1%.
For Cc1ccc(OCC(=O)NNC(=S)NC(=O)C2CC2)c(C)c1 the results were Pf growth 96h 15µM*, SARS PLP yeast -20%, Pf growth 48h inconclusive, Cycloheximide cs 7 and Shiga toxin inh -3.
`CCOC(=O)c1ccc(NCc2ccc(N(C)C)cc2)cc1` gave Pf growth 96h inconclusive, SARS PLP yeast -3%, Pf growth 48h 35%, Cycloheximide cs 2, Shiga toxin inh -7 and AMA1 RON2 block -11%.
Screening CC(=O)Nc1ccc(SC[C@H](Cc2ccccc2)N2CCN(CCc3ccccc3)CCC2=O)cc1 returned Pf growth 96h 2.9µM*, SARS PLP yeast 1%, Pf growth 48h 8.3µM*, Cycloheximide cs -2, Shiga toxin inh -4 and AMA1 RON2 block -7%.
CC(C)c1ccc(C2N3CCCN23)cc1 (stereo not drawn) was read as Pf growth 96h 10%, SARS PLP yeast -15%, Pf growth 48h 22%, Cycloheximide cs 8, Shiga toxin inh 25 and AMA1 RON2 block 13%.
Screening CCn1cnc2cc(NC(=O)COc3ccc(C)cc3)ccc21 returned AMA1 RON2 block 21%.
COc1ccc(NC(=O)c2ccccc2)cc1NS(=O)(=O)c1ccc(F)cc1 was read as Pf growth 96h -19%, SARS PLP yeast -4%, Pf growth 48h 3%, Cycloheximide cs 1, Shiga toxin inh 12 and AMA1 RON2 block 1%.
For CC(=O)CCc1ccc(OCC(=O)Nc2cccc(S(=O)(=O)N(C)c3ccccc3)c2)cc1 the results were Pf growth 96h inconclusive, SARS PLP yeast -1%, Pf growth 48h inconclusive and AMA1 RON2 block 22%.
Screening CCOc1ccc2nc(NC(=O)Cc3cccs3)sc2c1 returned SARS PLP yeast -12%, Pf growth 48h 98%, Cycloheximide cs 40*, Shiga toxin inh 84* and AMA1 RON2 block -4%.
`Cc1ccccc1N1CC(C(=O)Nc2nnc(SCc3ccccn3)s2)CC1=O` (stereo not drawn) gave Pf growth 96h 7.4µM*, SARS PLP yeast 2%, Pf growth 48h 13µM*, Cycloheximide cs -4, Shiga toxin inh -8 and AMA1 RON2 block 43%.
NS(=O)(=O)c1ccc(NC(=O)COC(=O)C2CCCCC2)cc1 was read as Pf growth 96h 39%, SARS PLP yeast 0%, Pf growth 48h 6%, Cycloheximide cs 33*, Shiga toxin inh 40* and AMA1 RON2 block -8%.
`CC(=O)c1c(C)cc(C)c(CSc2nnc(-c3ccco3)o2)c1C` gave SARS PLP yeast -9%, Pf growth 48h inconclusive, Cycloheximide cs -2, Shiga toxin inh -28 and AMA1 RON2 block -5%.
For Cc1ccc2nc(N(CCCN(C)C)C(=O)c3ccc(S(=O)(=O)N(C)C)cc3)sc2c1 the results were Pf growth 96h -28%, SARS PLP yeast 1%, Pf growth 48h -12%, Cycloheximide cs -2, Shiga toxin inh -5 and AMA1 RON2 block 12%.
Screening COC(=O)[C@@]12CCCCN1[C@H](c1ccc(-c3cccc(Cl)c3)cc1)[C@H]1C(=O)N(C)C(=O)[C@H]12 returned Pf growth 96h inconclusive, SARS PLP yeast -2%, Pf growth 48h inconclusive and AMA1 RON2 block -6%.
`O=C(NCc1ccco1)/C(=C/c1cccc(C(F)(F)F)c1)c1nc2ccccc2[nH]1` gave Pf growth 96h inconclusive, SARS PLP yeast -12%, Pf growth 48h inconclusive, Cycloheximide cs 18*, Shiga toxin inh -1 and AMA1 RON2 block 34%.
For Cc1ccc(/C=N/n2c(C)nc3ccccc3c2=O)s1 the results were Pf growth 96h 210%, SARS PLP yeast -5%, Pf growth 48h inactive, Cycloheximide cs 40* and Shiga toxin inh 92*.
COc1ccc(NCc2n[nH]c(=O)c3ccccc23)cc1 was read as Pf growth 96h 43%, SARS PLP yeast 12%, Cycloheximide cs 15*, Shiga toxin inh 19 and AMA1 RON2 block -7%.
Screening CCCCCCC(=O)N(O)C1CC(=O)N(c2ccc(Cl)cc2)C1=O (stereo not drawn) returned Pf growth 96h 10µM*, SARS PLP yeast -7%, Pf growth 48h 4.1µM*, Cycloheximide cs -2, Shiga toxin inh 1 and AMA1 RON2 block -14%.
For Cc1ccc(-c2csc3ncnc(N4CCN(C(=O)c5ccccc5)CC4)c23)cc1 the results were SARS PLP yeast -4%, Pf growth 48h 8.3µM*, Cycloheximide cs 1, Shiga toxin inh -17 and AMA1 RON2 block -1%.
Screening Cc1ccc(NC(=O)C2(c3ccc([N+](=O)[O-])cc3)CCCC2)cc1 returned Pf growth 96h -3%, SARS PLP yeast 23%, Pf growth 48h 2.6µM*, Cycloheximide cs 0, Shiga toxin inh -21 and AMA1 RON2 block -13%.
`O=C1CN(C(=O)NCC(=O)N[C@@H](C(=O)O)c2ccccc2)c2ccccc2N1` gave Pf growth 96h 74%, SARS PLP yeast 3%, Pf growth 48h 7%, Cycloheximide cs -8, Shiga toxin inh 17 and AMA1 RON2 block -4%.
`c1ccc(Nc2nc(-c3ccccc3)nc3ccccc23)cc1` gave Pf growth 96h 329%, SARS PLP yeast -6%, Pf growth 48h 9%, Cycloheximide cs -3 and AMA1 RON2 block 15%.
`O=C(NCC1CCCO1)c1cc([N+](=O)[O-])ccc1N1CCC(Cc2ccccc2)CC1` (stereo not drawn) gave Pf growth 96h inconclusive, SARS PLP yeast -16%, Pf growth 48h 12µM* and AMA1 RON2 block -4%.
For CN(O)/C=N/C(=S)Nc1ccc(Cl)cc1Cl the results were Pf growth 96h 10%, SARS PLP yeast 0%, Pf growth 48h -3%, Cycloheximide cs 9, Shiga toxin inh 14 and AMA1 RON2 block 31%.

Compound activity as filed in PubChem.
